Results published in the supplement of paper PMC12350171.
Structures can show the parent of a compound that is named as a salt.

How the values were obtained:
Conditions in all cases: 20 µM
[1] = test system: Salmonella enterica typhimurium; experiment: growth AUC normalised to DMSO control (fraction of control); higher = less growth inhibition, active = hit call of the paper
How it was run: (§1)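 Three biological replicates were carried out, with OD578 read hourly for 24 h. Before inoculation at a starting OD578 of 0.01, pathogens were passaged anaerobically twice; plates were pre-reduced mGAM containing 20 μM compound and 1% DMSO, sealed with breathable membranes, and the Haemophilus parainfluenzae medium carried added hemin and NAD. Area under each growth curve was calculated by the trapezoidal rule up to the exponential-to-stationary transition and normalised to DMSO controls on the same plate.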

Shigella flexneri = experiment: as above
How it was run: as §1

Vibrio cholerae = experiment: as above
How it was run: as §1

[2] = test system: Yersinia pseudotuberculosis; experiment: as above
How it was run: as §1

P. vulgatus RND KO = experiment: growth AUC normalised to DMSO control (median) (fraction of control); higher = less growth inhibition, active = hit call of the paper
How it was run: (§2)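 Area under the growth curve, calculated by the trapezoidal rule up to entry into stationary phase, was normalised to vehicle wells on the same plate. Strains had been passaged twice overnight without oxygen and then grown in mGAM in 96-well plates from OD578 0.01, each with an approved-drug library compound at 20 μM in 1% DMSO. OD578 was read hourly over 24 h in an anaerobic incubator, and the median of three biological replicates is given.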

P. vulgatus WT = experiment: as above
How it was run: as §2

[3] = test system: S. enterica typhimurium WT; experiment: as above
How it was run: as §2

[4] = test system: S. enterica typhimurium tolC KO; experiment: as above
How it was run: as §2

Measured: growth AUC normalised to DMSO control
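Throughout, for growth AUC normalised to DMSO control (median): active when median AUC fell below 0.1.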

O=C1CCc2cc(OCCCCc3nnnn3C3CCCCC3)ccc2N1 [Cilostazol]
inactive: [1] 0.985 | Shigella flexneri 0.971 | Vibrio cholerae 0.958 | [2] 0.989 | P. vulgatus RND KO 0.975 | P. vulgatus WT 0.98 | [3] 1 | [4] 0.851

COC(=O)[C@H]1[C@H]2C[C@@H]3c4[nH]c5cc(OC)ccc5c4CCN3C[C@H]2C[C@@H](OC(=O)c2cc(OC)c(OC)c(OC)c2)[C@@H]1OC [Reserpine]
inactive: [1] 1.02 | Shigella flexneri 1.05 | Vibrio cholerae 1.06 | [2] 1.02 | P. vulgatus RND KO 1.04 | P. vulgatus WT 1.05 | [3] 1.02 | [4] 1

CCn1cc(C(=O)O)c(=O)c2cc(F)c(N3CCN(C)CC3)cc21 [Pefloxacin]
inactive: P. vulgatus RND KO 1.01 | P. vulgatus WT 0.799
active: [1] 0.00601 | Shigella flexneri 0.0383 | Vibrio cholerae 0.0435 | [2] 0.0255 | [3] 0.00724 | [4] 0.00757

NC(=O)N1c2ccccc2C=Cc2ccccc21 [Carbamazepine]
inactive: [1] 0.997 | Shigella flexneri 0.996 | Vibrio cholerae 0.999 | [2] 1 | P. vulgatus RND KO 1 | P. vulgatus WT 1.04 | [3] 0.998 | [4] 0.999

CCOC(=O)c1ccc(N)cc1 [Benzocaine]
inactive: [1] 1.02 | Shigella flexneri 1.03 | Vibrio cholerae 1.07 | [2] 1.03 | P. vulgatus RND KO 1.04 | P. vulgatus WT 1.07 | [3] 1.01 | [4] 1.01

CC(CN(C)C)CN1c2ccccc2CCc2ccccc21 (stereo not given) [Trimipramine maleate salt]
inactive: [1] 1 | Shigella flexneri 1.05 | Vibrio cholerae 1.07 | [2] 1.01 | P. vulgatus RND KO 1.06 | P. vulgatus WT 1.03 | [3] 1.02 | [4] 0.963

CC[N+](CC)(CC(=O)Nc1c(C)cccc1C)Cc1ccccc1 [Denatonium benzoate]
inactive: [1] 1.01 | Shigella flexneri 1.02 | Vibrio cholerae 1.03 | [2] 0.982 | P. vulgatus RND KO 1.05 | P. vulgatus WT 1.09 | [3] 0.999 | [4] 1.01

O=C(O)CCCC[C@@H]1SC[C@@H]2NC(=O)N[C@@H]21 [Biotin]
inactive: [1] 0.992 | Shigella flexneri 0.975 | Vibrio cholerae 1 | [2] 0.946 | P. vulgatus RND KO 1.01 | P. vulgatus WT 1.03 | [3] 1 | [4] 1

COc1cccc(N(C)C(=S)Oc2ccc3c(c2)CCCC3)n1 [Liranaftate]
inactive: [1] 1.02 | Shigella flexneri 1.03 | Vibrio cholerae 1.01 | [2] 1.01 | P. vulgatus RND KO 1.03 | P. vulgatus WT 1.07 | [3] 0.996 | [4] 0.909

Nc1nc(=S)c2ncn([C@@H]3O[C@H](CO)[C@@H](O)[C@H]3O)c2[nH]1 [Thioguanosine]
inactive: Vibrio cholerae 0.957 | P. vulgatus RND KO 1.03 | P. vulgatus WT 1.06 | [3] 0.849 | [4] 0.779
active: [1] 0.828 | Shigella flexneri 0.0952 | [2] 0.826

Nc1nc(=O)[nH]cc1F [Flucytosine]
inactive: [1] 0.983 | Shigella flexneri 0.968 | Vibrio cholerae 0.961 | [2] 1.01 | P. vulgatus RND KO 0.996 | P. vulgatus WT 0.991 | [3] 1 | [4] 0.965

COc1cc([S+](C)[O-])ccc1-c1nc2cccnc2[nH]1 (stereo not given) [Sulmazole]
inactive: [1] 1.02 | Shigella flexneri 1.03 | Vibrio cholerae 1.04 | [2] 1.02 | P. vulgatus RND KO 1.07 | P. vulgatus WT 1.08 | [3] 0.999 | [4] 0.987

CC(C)(C)NC[C@H](O)COc1nsnc1N1CCOCC1 [Timolol maleate salt]
inactive: [1] 0.981 | Shigella flexneri 1.01 | Vibrio cholerae 1.01 | [2] 0.987 | P. vulgatus RND KO 1.01 | P. vulgatus WT 1.01 | [3] 0.999 | [4] 0.999

O=C(CCCCC(=O)Nc1c(I)cc(I)c(C(=O)O)c1I)Nc1c(I)cc(I)c(C(=O)O)c1I [Iodipamide]
inactive: [1] 0.986 | Shigella flexneri 0.998 | Vibrio cholerae 0.995 | [2] 1 | P. vulgatus RND KO 1.01 | P. vulgatus WT 1 | [3] 0.999 | [4] 1.01

CCN(CC)CCOC(=O)c1ccc(N)cc1 [Procaine hydrochloride]
inactive: [1] 1 | Shigella flexneri 0.992 | Vibrio cholerae 1.01 | [2] 1 | P. vulgatus RND KO 1.02 | P. vulgatus WT 0.989 | [3] 0.992 | [4] 0.998

CC[C@@]1(O)C(=O)OCc2c1cc1n(c2=O)Cc2cc3c(CN(C)C)c(O)ccc3nc2-1 [Topotecan]
inactive: [1] 1.05 | Shigella flexneri 1.04 | Vibrio cholerae 1.03 | [2] 1.02 | P. vulgatus RND KO 1.01 | P. vulgatus WT 1.02 | [3] 1.02 | [4] 0.983

CN(C)CCC(c1ccc(Cl)cc1)c1ccccn1 (stereo not given) [Chlorpheniramine maleate]
inactive: [1] 0.987 | Shigella flexneri 0.94 | Vibrio cholerae 0.972 | [2] 0.956 | P. vulgatus RND KO 0.994 | P. vulgatus WT 0.987 | [3] 0.994 | [4] 0.996

O=C(O)c1cc(-c2ccc(F)cc2F)ccc1O [Diflunisal]
inactive: [1] 0.983 | Shigella flexneri 0.997 | Vibrio cholerae 0.899 | [2] 0.984 | P. vulgatus RND KO 0.999 | P. vulgatus WT 1.07 | [3] 0.973 | [4] 0.943

Oc1c(Cl)cc(Cl)c(Cl)c1Cc1c(O)c(Cl)cc(Cl)c1Cl [Hexachlorophene]
active: Vibrio cholerae 0.0587 | [2] 0.411 | P. vulgatus RND KO 0.00764 | P. vulgatus WT 0.00869 | [4] 0.00738
inactive: [1] 0.941 | Shigella flexneri 1.04 | [3] 0.972

CC(=O)OC[C@H]1O[C@@H]([S-])[C@H](OC(C)=O)[C@@H](OC(C)=O)[C@@H]1OC(C)=O.CCP(CC)CC.[Au+] [Auranofin]
inactive: Shigella flexneri 1.01 | P. vulgatus WT 0.233 | [3] 0.855 | [4] 0.862
active: [1] 0.877 | Vibrio cholerae 0.67 | [2] 0.672 | P. vulgatus RND KO 0.00406

O=C(O)CCC(=O)Nc1ccc(S(=O)(=O)Nc2nccs2)cc1 [Succinylsulfathiazole]
inactive: [1] 1 | Shigella flexneri 0.997 | Vibrio cholerae 0.999 | [2] 1 | P. vulgatus RND KO 1 | P. vulgatus WT 1.05 | [3] 1 | [4] 0.994

Nc1nc(=O)n([C@@H]2CS[C@H](CO)O2)cc1F [(-) Emtricitabine]
inactive: [1] 0.995 | Shigella flexneri 0.961 | Vibrio cholerae 0.993 | [2] 0.981 | P. vulgatus RND KO 0.983 | P. vulgatus WT 0.986 | [3] 0.998 | [4] 0.993

CC[C@H]1OC(=O)[C@H](C)[C@@H](O[C@H]2C[C@@](C)(OC)[C@@H](O)[C@H](C)O2)[C@H](C)[C@@H](O[C@@H]2O[C@H](C)C[C@H](N(C)C)[C@H]2O)[C@](C)(OC)C[C@@H](C)C(=O)[C@H](C)[C@@H](O)[C@]1(C)O [Clarithromycin]
inactive: [3] 0.744
active: [1] 0.688 | Shigella flexneri 0.508 | Vibrio cholerae 0.0231 | [2] 0.799 | P. vulgatus RND KO 0.0127 | P. vulgatus WT 0.0156 | [4] 0.00712

CCCNCC(O)COc1ccccc1C(=O)CCc1ccccc1 (stereo not given) [Propafenone hydrochloride]
inactive: [1] 1 | Shigella flexneri 0.994 | Vibrio cholerae 0.979 | [2] 0.99 | P. vulgatus RND KO 1.03 | P. vulgatus WT 1.05 | [3] 0.988 | [4] 0.948

C[C@@H]1C[C@H]2[C@@H]3C[C@H](F)C4=CC(=O)C=C[C@]4(C)[C@@]3(Cl)[C@@H](O)C[C@]2(C)[C@H]1C(=O)COC(=O)C(C)(C)C [Clocortolone pivalate]
inactive: [1] 1.03 | Shigella flexneri 1.06 | Vibrio cholerae 1.12 | [2] 1.05 | [3] 1.01 | [4] 1.04
active: P. vulgatus RND KO 0.0165 | P. vulgatus WT 0.0896

CCOC(=O)[C@H](CCc1ccccc1)N[C@@H](C)C(=O)N1Cc2ccccc2C[C@H]1C(=O)O [Quinapril hydrochloride]
inactive: [1] 0.986 | Shigella flexneri 0.967 | Vibrio cholerae 0.988 | [2] 1.01 | P. vulgatus RND KO 0.995 | P. vulgatus WT 0.982 | [3] 0.982 | [4] 0.996

Cc1noc(NS(=O)(=O)c2ccc(N)cc2)c1C [Sulfisoxazole]
inactive: [1] 0.995 | Shigella flexneri 1 | Vibrio cholerae 1.03 | [2] 0.971 | P. vulgatus RND KO 1 | P. vulgatus WT 1.05 | [3] 0.997 | [4] 0.98

O=C1c2ccccc2C(=O)C1c1ccccc1 [Phenindione]
inactive: [1] 0.982 | Shigella flexneri 0.956 | Vibrio cholerae 0.983 | [2] 0.983 | P. vulgatus RND KO 0.997 | P. vulgatus WT 0.989 | [3] 0.998 | [4] 0.977

Cc1cc(-c2ccccc2)nnc1NCCN1CCOCC1 [Minaprine dihydrochloride]
inactive: [1] 0.997 | Shigella flexneri 1.01 | Vibrio cholerae 1.02 | [2] 1 | P. vulgatus RND KO 1 | P. vulgatus WT 0.998 | [3] 1 | [4] 0.998

CCc1nc(N)nc(N)c1-c1ccc(Cl)cc1 [Pyrimethamine]
inactive: Vibrio cholerae 0.908 | [2] 0.932 | P. vulgatus RND KO 0.57 | P. vulgatus WT 0.288 | [3] 0.93 | [4] 0.66
active: [1] 0.915 | Shigella flexneri 0.851
